Data from the supplement of paper PMC13392028.

Tested on: PvIESI-1 RRM domain (Plasmodium vivax PVP01_0939900 aa 896-1203, GST fusion)
Assay: RBNS R-value (6-mer enrichment in protein-bound RNA vs input library) (ratio); higher = stronger binding preference; the methods of the paper give 50 / 100 / 500 nM protein instead
Experimental: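 RNA Bind-n-Seq: recombinant GST-tagged IESI-1 RRM domain was incubated at room temperature with a random 40-nt in vitro transcribed RNA library at 250, 500 or 1000 nM protein. Bound RNA was pulled down on glutathione beads and sequenced. R-value is the enrichment of each 6-mer in the bound RNA relative to the input library. Each 6-mer sits inside the random 40-mer context, not as an isolated oligo. Values are replicate 1 only.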

Row | Sequence | RBNS R-value (protein concentration: 250 nM) | RBNS R-value (protein concentration: 500 nM) | RBNS R-value (protein concentration: 1000 nM)
1 | CACCCG | 1.41 | 1.76 | 1.77
2 | UGAUGG | 3.91 | 4.11 | 3.78
3 | GGUGAU | 1.97 | 2.19 | 2.15
4 | CCUGAU | 3.03 | 3.36 | 3.13
5 | AUGAUA | 3.08 | 3.49 | 3.64
6 | ACUGAU | 2.99 | 3.2 | 3.11
7 | UGAUCU | 2 | 2.15 | 2.14
8 | UGAUGA | 5.51 | 5.62 | 5.25
9 | CCCGAG | 1.41 | 1.72 | 1.72
10 | UGAUAG | 3 | 3.35 | 3.29
11 | UUGAUG | 4.85 | 5.06 | 4.68
12 | UGAUUG | 3.56 | 3.76 | 3.39
13 | UUGAUC | 1.91 | 2.12 | 2.1
